Source: PubChem (National Center for Advancing Translational Sciences (NCATS))
MCF10A rereplic – A quantitative high throughput screen for small molecules that induce DNA re-replication in MCF 10a normal breast cells; MCF 10A DNA re-replication, Hoechst nuclear intensity, 48 h; Potency, µM (doses to about 46.1 µM), actives largely listed as activators; actives 2.9% (n = 350,000); further: nearly all actives have a fitted effect of over 50% in size
HT1080 IDH1KD tx – qHTS for induction of synthetic lethality in tumor cells producing 2HG: qHTS for the HT-1080-IDH1KD cell line. HT-1080 IDH1 knockdown viability, ATP luminescence, 48 h. Potency, µM (highest dose often 46.1 µM), actives largely listed as cytotoxic. actives 2% (n = 360,000). AID 686971, 2013
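CellTiter-Glo luminescence after 48 h compound exposure at 37 degrees C of IDH1-knockdown HT-1080 cells in 5% FBS RPMI. %Activity scaled between DMSO wells and cell-free media wells, with curves fitted and assigned curve classes.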
SW480 rerep – A quantitative high throughput screen for small molecules that induce DNA re-replication in SW480 colon adenocarcinoma cells; SW480 DNA re-replication, Hoechst DNA content imaging, 48 h; Potency, µM (series often up to 46.1 µM), actives largely listed as activators; actives 1.8% (n = 340,000); AID 624297, 2012; further: nearly all actives have a fitted effect of over 55% in size
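250 cells/well; 23 nL cpd via pin tool; 48 hr, 37 C, 5% CO2; Hoechst 40 min; imager read of total nuclear intensity, ex 405/em 500-530 nm.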
HT1080NT lethal – qHTS for induction of synthetic lethality in tumor cells producing 2HG: qHTS for the HT-1080-NT fibrosarcoma cell line; HT-1080-NT fibrosarcoma viability, CellTiter-Glo ATP luminescence, 48 h; Potency, µM (doses to about 46.1 µM), hits mostly cytotoxic; actives 1.6% (n = 360,000);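 further: NT is the 2HG producing partner of a matched IDH1 knockdown line; nearly all actives have a fitted effect of over 55% in size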
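A 48-hour cytotoxicity screen used HT-1080-NT cells plated 2 hours before compound delivery. ATP-based CellTiter-Glo luminescence measured viability, normalized to DMSO and no-cell controls.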
KB-V1 cytotox – qHTS assay for MDR1-selective chemotherapeutics: Primary screen using the drug-selected MDR subline cells KB-V1; actives 3.4% (n = 400,000); KB-V1 MDR cells viability, CellTiter-Glo, 72 h; Potency, µM (top dose mostly 46.1 µM), most hits filed as cytotoxic; AID 1347076, 2019; further: nearly all actives have a fitted effect of over 60% in size
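Potencies derive from concentration-effect curves fitted to normalized luminescence (CellTiter-Glo) of KB-V1 cells treated for 72 h at 37 degrees C in phenol-red-free DMEM containing 10% FBS.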
KB-3-1 tox – qHTS assay for MDR1-selective chemotherapeutics: Primary screen using the parental adenocarcinoma cell KB-3-1 | KB-3-1 viability, CellTiter-Glo ATP luminescence, 72 h | Potency, µM (top dose mostly 46.1 µM), hits mostly cytotoxic | AID 1347075, 2019 | actives 1.4% (n = 400,000); further: nearly all actives have a fitted effect of over 60% in size
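Viability of parental KB-3-1 cells, measured by CellTiter-Glo luminescence, followed a 72 h incubation at 37 °C with pinned compounds in phenol-red-free DMEM containing 10% FBS.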
Of the large screens only hits and unclear results are named; the others gave an inactive call. Shown are actives, neighbours in structure and some others; about 7.9% of the full set was active somewhere. The call rests on the fitted dose curve; in most records, active means well fitted curve in the direction sought with a large enough effect; inconclusive means small, poorly fitted or top-dose-only effect, or another doubt; inactive means no such curve, though single readings can be large; an effect the other way counts as inactive or inconclusive.

Cc1ccc(CNC(=O)c2cc(S(=O)(=O)N3CCOCC3)cn2C)cc1	none
CCCCCCCC(=O)Nc1cc(C(=O)NCc2ccc(C)cc2)ccc1N1CCC2(CC1)CC(c1ccccc1)=NO2	none
O=C(Cc1ccccc1)Nc1cccc(N2C(=O)C=CC2=O)c1	MCF10A rereplic 12µM, HT1080 IDH1KD tx inconclusive, SW480 rerep 9.2µM
COc1ccc(C2Nc3ccccc3C(=O)N2c2ccccc2)cc1COc1ccccn1 (stereo not given)	none
CC(C)(C)c1ccc(OCc2ccc(C(=O)Nc3cccnc3)o2)cc1	MCF10A rereplic 23µM, HT1080 IDH1KD tx inconclusive, SW480 rerep inconclusive, HT1080NT lethal inconclusive, KB-V1 cytotox inconclusive, KB-3-1 tox inconclusive
Cc1cc(NC(=O)CSc2nnc(-c3ccccc3)o2)no1	none
CCN=C(NS(=O)(=O)c1ccc(Br)cc1)c1ccc(Cl)cc1	MCF10A rereplic 1.8µM, KB-V1 cytotox inconclusive
O=c1cc(CO)occ1OCc1cccc(C(F)(F)F)c1	none
CCn1c(COc2ccc(=O)n(-c3ccccc3)n2)nnc1SCc1ccc(OC)cc1	KB-V1 cytotox 18µM
CC[n+]1c(/C=C2\C=C(C)CC(C)C2)sc2ccccc21 (stereo not given)	MCF10A rereplic 23µM, HT1080 IDH1KD tx inconclusive, HT1080NT lethal inconclusive
Cc1cc(C)cc(Cn2ncc(Cl)c(Cl)c2=O)c1	MCF10A rereplic 3.7µM, HT1080 IDH1KD tx 16µM, SW480 rerep 3.7µM, KB-V1 cytotox 23µM, KB-3-1 tox inconclusive
COc1cc(OC)cc(C(=O)NNC(=O)c2ccc(-n3cncn3)c([N+](=O)[O-])c2)c1	SW480 rerep inconclusive
CN(c1cccc(NC(=O)c2ccccc2N(Cc2ccccc2)S(C)(=O)=O)c1)S(C)(=O)=O	none
Cc1ccc(C(C(=O)NCc2ccco2)N(C(=O)CNC(=O)c2cccs2)c2c(C)cccc2C)cc1 (stereo not given)	MCF10A rereplic 18µM, SW480 rerep inconclusive
Cc1ccc(C(=O)N/C(=C/c2ccco2)C(=O)NC2CCS(=O)(=O)C2)cc1 (stereo not given)	KB-V1 cytotox inconclusive
OC[C@@H]1CN(Cc2ccc(-c3ccccc3)cc2)C[C@H](n2cnc3c(NCc4ccc(F)cc4)ncnc32)O1	HT1080 IDH1KD tx inconclusive, HT1080NT lethal 18µM, KB-V1 cytotox inconclusive, KB-3-1 tox inconclusive (no result: MCF10A rereplic, SW480 rerep)
COc1ccccc1/C=N/NC(=O)c1nnn(-c2nonc2N)c1-c1cccs1	SW480 rerep 23.1µM
CCC(=O)Nc1ccc(N2CCN(Cc3ccccc3)CC2)cc1	MCF10A rereplic 8.2µM
C=CC[C@@H](CC(=O)N(CCO)Cc1ccccc1)C(=O)NC[C@H](OC(=O)[C@@H](CC=C)Cc1ccc(F)cc1)c1ccccc1	MCF10A rereplic inconclusive, HT1080 IDH1KD tx inconclusive, HT1080NT lethal inconclusive, KB-V1 cytotox 16µM, KB-3-1 tox inconclusive
O=C(Nc1ccc(Nc2ccccc2)cc1)c1ccc(Br)o1	HT1080 IDH1KD tx inconclusive, KB-V1 cytotox 13µM, KB-3-1 tox inconclusive
CCn1cc(CNC(=O)CCSc2nc(-c3ccco3)cc(C(F)(F)F)n2)cn1	MCF10A rereplic inconclusive, SW480 rerep inconclusive, KB-V1 cytotox 4.61µM, KB-3-1 tox inconclusive
O=C(NCC1CCN(Cc2cccc(Cl)c2)CC1)C1CCCN(c2ncnc3c2nc2n3CCCCC2)C1 (stereo not given)	HT1080 IDH1KD tx inconclusive, HT1080NT lethal 21µM
COc1ccc(S(=O)(=O)N(C)C)cc1NCC(=O)Nc1ccc(Br)c(C)c1	KB-V1 cytotox 7.3µM
Cc1ccc2cc(C#N)c(SCC(=O)N3CCCc4ccccc43)nc2c1C	KB-V1 cytotox 2.59µM
CCn1c(=O)c(C(=O)Nc2ncccc2O)c(O)c2ccccc21	MCF10A rereplic inconclusive
C=CCNC(=O)/C(C#N)=C/c1c(N(Cc2ccccc2)Cc2ccccc2)nc2ccccn2c1=O	KB-V1 cytotox 18µM
Cc1ccc2c(C)c(C(=O)N(C)C(C)c3ccncn3)oc2c1C (stereo not given)	none
COc1cccc(/C=C2\Sc3ccc(C(=O)NCc4cccnc4)cc3N(C)C2=O)c1	MCF10A rereplic inconclusive, SW480 rerep inconclusive
COc1ccc(N2CCN(C(=O)CCNS(=O)(=O)c3cc(Br)cnc3N)CC2)cc1	none
CN1CCN(c2ccc(Cl)cc2NC(=O)/C=C/c2ccc(F)cc2)CC1	MCF10A rereplic inconclusive, HT1080 IDH1KD tx 16µM, SW480 rerep inconclusive, HT1080NT lethal 23µM
CN1CCCN(C(c2ccccc2)c2ccc(Cl)cc2)CC1 (stereo not given)	MCF10A rereplic inconclusive, HT1080 IDH1KD tx 18.4µM, SW480 rerep inconclusive, HT1080NT lethal 18.4µM
CC(C)C(NS(=O)(=O)c1c(Cl)cccc1Cl)C(=O)OCC(=O)c1c[nH]c2ccccc12 (stereo not given)	KB-V1 cytotox 21µM (no result: SW480 rerep)
CCOC(=O)C1CCN(C/C=C/c2ccccc2)CC1	MCF10A rereplic inconclusive
CCc1ccc(NC(=O)c2ccc(F)c(S(=O)(=O)N(CC)c3ccccc3)c2)cc1	HT1080 IDH1KD tx inconclusive
COc1ccc(CNc2oc(COc3cccc(C)c3)nc2C#N)cc1	KB-V1 cytotox inconclusive (no result: MCF10A rereplic, HT1080 IDH1KD tx, SW480 rerep, HT1080NT lethal)
COC(=O)c1nn(-c2nc(-c3ccc(OC)c(OC)c3)cc(C(F)(F)F)n2)cc1[N+](=O)[O-]	none
CNC(=O)c1nn(-c2ccccc2)ccc1=O	none
CS(=O)(=O)Nc1ccccc1C(=O)NCC1(N2CCCCC2)CCCCC1	none
Cc1cc(C)cc(NC(=O)Cn2c(=O)oc3cc(S(=O)(=O)N4CCC(C)CC4)ccc32)c1	MCF10A rereplic 16µM, HT1080 IDH1KD tx inconclusive, SW480 rerep inconclusive, HT1080NT lethal inconclusive
CNS(=O)(=O)c1cc(OC)c(OC)cc1CC(=O)OC	none
CCN(CC)S(=O)(=O)c1ccc(Cl)c(C(=O)Nc2ccc(Cl)cc2[N+](=O)[O-])c1	MCF10A rereplic inconclusive, KB-V1 cytotox 4.1µM
CCOCCCn1c(=N)c(S(=O)(=O)c2ccccc2)cc2c(=O)n3cc(C)ccc3nc21	MCF10A rereplic 8.2µM, SW480 rerep 5.8µM, KB-V1 cytotox inconclusive
